Assay outcomes: PubChem, The Scripps Research Institute Molecular Screening Center
Shown are actives, neighbours in structure and some others; about 1.3% of the full set was active somewhere.
Fam108B inh: Fam108B inhibition, counter-screen for RBBP9 inhibitors | recombinant Fam108B, FP-Rh probe fluorescence polarization | inhibition, % at 9.51 µM | actives 0.33% (n = 300,000) | AID 1947;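 active = inhibition above the screen mean inhibition plus 3 SD, computed separately per campaign, cut at about 18% in these data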;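 note: inhibitors lower polarization as less probe binds the enzyme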
LYPLA2 inh: blocks human lysophospholipase 2, a PME1 counter-screen. O95372. recombinant LYPLA2, FP-Rh probe fluorescence polarization. inhibition, % at 5.9 µM. actives 0.38% (n = 320,000). AID 2177;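 active = inhibition above the screen-wide mean plus 3 SD, limit set per campaign, cut at about 26% in these data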;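 note: 0% = LYPLA2 with DMSO and 100% = wells lacking LYPLA2 enzyme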
Target sequence (O95372 whole entry, looked up): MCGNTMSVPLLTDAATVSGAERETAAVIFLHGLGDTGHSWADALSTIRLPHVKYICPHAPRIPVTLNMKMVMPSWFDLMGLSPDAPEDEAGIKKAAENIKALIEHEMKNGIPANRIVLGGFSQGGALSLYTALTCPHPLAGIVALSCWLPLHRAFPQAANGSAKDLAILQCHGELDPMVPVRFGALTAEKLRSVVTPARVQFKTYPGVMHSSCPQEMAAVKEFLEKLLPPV
PME-1 primary: blocks human protein phosphatase methylesterase 1 | AID 2130 | recombinant PME-1, FP-Rh probe fluorescence polarization | Q9Y570 | inhibition, % at 5.9 µM | actives 0.53% (n = 320,000);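 active = inhibition above the campaign mean of all compounds plus 3 SD, cut at about 26% in these data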;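 note: competitive labeling of PME-1 active site by serine hydrolase directed probe; 0% = PME-1 with DMSO and 100% = wells lacking PME-1 enzyme; inhibitors block probe labeling so polarization falls and inhibition rises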
PREPL inhibitor: inhibitors of human prolyl oligopeptidase-like enzyme PREPL | Q4J6C6 | recombinant PREPL, fluorescence polarization activity-based probe | inhibition, % at 5.96 µM | actives 0.68% (n = 320,000) | AID 2751; in the data active = inhibition above about 43%;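 note: 0% = enzyme with DMSO and 100% = wells lacking enzyme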
LYPLA1 inh: counter-screen for PME1 inhibitors: inhibitors of human LYPLA1; actives 0.16% (n = 320,000); recombinant LYPLA1, FP-Rh probe fluorescence polarization; O75608; inhibition, % at 5.9 µM;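 active = inhibition above the mean of all tested compounds plus 3 SD, set per campaign, cut at about 14% in these data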;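 note: inhibitors block serine hydrolase probe labeling of LYPLA1 so polarization falls; 0% = enzyme with DMSO and 100% = wells lacking LYPLA1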
Target sequence (O75608 whole entry, looked up): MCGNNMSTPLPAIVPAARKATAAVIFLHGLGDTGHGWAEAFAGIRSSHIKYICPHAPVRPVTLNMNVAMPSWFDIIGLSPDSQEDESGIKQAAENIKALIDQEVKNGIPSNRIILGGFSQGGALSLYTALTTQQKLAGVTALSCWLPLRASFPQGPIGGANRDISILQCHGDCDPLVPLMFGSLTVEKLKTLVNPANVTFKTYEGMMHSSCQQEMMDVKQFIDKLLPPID
LYPLA2 conf: counter-screen for PME1 inhibitors: confirmation of human LYPLA2 inhibitors; shares compounds with LYPLA2 inh; recombinant LYPLA2, FP-Rh probe fluorescence polarization; inhibition, % at 5.9 µM; AID 2232; actives 72% (n = 1,100);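 active = mean inhibition across replicates above the hit cutoff set in the primary screen, cut at about 26% in these data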;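 note: blocked labeling of the enzyme by serine hydrolase FP-Rh probe lowers polarization; 0% = enzyme with DMSO and 100% = wells lacking LYPLA2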
LYPLA2 gel ABPP: LYPLA2 (human) inhibition, late stage results; shares compounds with LYPLA2 inh; rhLYPLA2 in mouse brain proteome, gel ABPP FP-Rh; inhibition, % at 20 µM; actives 30% (n = 150);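 active = inhibition of LYPLA2 enzyme probe labeling above about 50%, limit read from the data; inactive = inhibition below that limit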;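 note: loss of FP-Rh probe labeling of the LYPLA2 gel band measured as band density; 0% = DMSO only control band and 100% = blank gel background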
The depositor's hits bear a star; . = not tested or not shown.

SMILES	Fam108B inh	LYPLA2 inh	PME-1 primary	PREPL inhibitor	LYPLA1 inh	LYPLA2 conf	others
O=C(c1ccccc1F)N1CCCC(C(=O)N2CCc3ccccc3C2)C1 (stereo not drawn)	-4	3	15	31	-3	.
O=C(O)c1cc(S(=O)(=O)N2CCN(C(c3ccccc3)c3ccccc3)CC2)ccc1Cl	1	2	4	-1	1	.
CCCCCOc1ccc(/C=C/c2c([N+](=O)[O-])c(=O)n(C)c(=O)n2C)cc1	0	69*	-7	11	1	53*	LYPLA2 gel ABPP=36
CCCOc1ccc(N2C(=O)CC(N3CCN(c4ccc([N+](=O)[O-])cc4)CC3)C2=O)cc1 (stereo not drawn)	-5	35*	6	25	2	36*
O=C(NCc1cccc(Cl)c1)c1cc(COc2ccc3ncccc3c2)on1	-4	39*	-1	-19	0	36*
O=C1NC(=O)c2cc(Oc3ccc([N+](=O)[O-])cc3)ccc21	-1	30*	0	-11	1	36*
NC(=O)CC(NC(=O)c1ccccc1)c1ccc(N2CCN(c3ccc(F)cc3)CC2)c([N+](=O)[O-])c1 (stereo not drawn)	-8	27*	-1	21	-4	33*
O=C(CN1CCN(C(=O)CNC(=O)c2ccc(N3CCCC3=O)cc2)CC1)Nc1ccccc1Cl	.	50*	-1	20	3	46*
O=C(/C=C/c1ccccc1)CC(=O)c1ccccc1O	2	-5	3	-1	-4	.
C=CCc1ccccc1OCC(O)CN1CCN(CCN2C(=O)c3cccc4cccc(c34)C2=O)CC1 (stereo not drawn)	-8	27*	-5	10	5	37*
Cc1[nH]c2ccccc2c1/C=C(\C#N)C(=O)NC1CC1	-1	-6	8	14	-4	.
O=C1CN(C(=O)COC(=O)c2ccc(Cl)c(S(=O)(=O)N3CCCCC3)c2)c2ccccc2N1	.	.	.	11	.	.
Cc1nn(S(=O)(=O)c2ccccc2)c(C)c1S(=O)(=O)N1CCC(C)CC1	0	4	1	1	2	.
CCC(=O)N1CCc2cc(S(=O)(=O)CCC(=O)N3CCN(c4ccc(F)cc4)CC3)ccc21	-2	2	1	-3	-3	.
CCOC(=O)c1c(NC(=O)CN2C(=O)NC(C)(c3ccc(Cl)cc3)C2=O)sc(C(=O)NC)c1C (stereo not drawn)	0	41*	12	-14	5	34*
COC(=O)C1=C(C)N(CC2CC2)C(=O)N[C@H]1c1ccccc1	2	-3	-2	5	-4	.
Cc1cccc(N2C(=O)CC(N3CCN(c4cccc(C(F)(F)F)c4)CC3)C2=O)c1 (stereo not drawn)	2	46*	7	11	14	40*
CCCCn1c(N)c(N(Cc2ccccc2OC)C(=O)C(C)Oc2ccc(Cl)cc2)c(=O)[nH]c1=O (stereo not drawn)	1	4	2	13	5	.
Cc1ccc(-n2cnn(-c3ccc([N+](=O)[O-])cc3[N+](=O)[O-])c2=O)cc1	5	55*	-3	9	2	56*	LYPLA2 gel ABPP=46
CC(=O)c1nn(-c2ccc(C(F)(F)F)cc2)c(=O)[nH]c1=O	1	-1	-1	15	2	.
O=C(CN1C(=O)NC2(CCCC2)C1=O)Nc1ccc(S(=O)(=O)N2CCOCC2)cc1	-7	30*	4	-3	4	1
O=C(Nc1ccc(F)cc1)Nc1csc2ccccc12	2	-6	8	26	-21	.
CCCC(=O)Nc1ccc(N2CCN(C(=O)c3cc4ccccc4o3)CC2)cc1	0	45*	2	13	10	50*
COC(=O)c1c(NC(=O)CN2CCN(c3ncccn3)CC2)sc(C(N)=O)c1C	0	31*	2	31	1	0
CSCCC(=O)N1CCCC(N2CCN(c3cccc(C(F)(F)F)c3)CC2)C1 (stereo not drawn)	2	53*	2	-2	2	59*	LYPLA2 gel ABPP=49
SMILES	Fam108B inh	LYPLA2 inh	PME-1 primary	PREPL inhibitor	LYPLA1 inh	LYPLA2 conf	others
CCC(CC)COC(=O)C1=C(C)NC(=O)NC1c1cccc([N+](=O)[O-])c1 (stereo not drawn)	0	5	-1	16	-1	.
CC(=O)c1ccc(OCc2cc(C(=O)N3CCC(c4ccncc4)CC3)no2)cc1	-2	34*	-2	-5	3	37*
CNC(=S)NNC(=O)c1oc2nc(-c3ccccc3)cc(C)c2c1N	0	7	-4	3	-2	.
CC(C)(C)c1ccc(Cn2nnc3c(=O)[nH]c(C4CCN(C(=O)Cc5cccs5)CC4)nc32)cc1	1	27*	7	2	-2	-3
O=C(CN1C(=O)S/C(=C\c2ccc(C(=O)O)cc2)C1=O)Nc1ccccc1	-8	58*	1	3	2	67*	LYPLA2 gel ABPP=63*
COc1cc(C2CC(=O)Oc3c(C(CCN4CCOCC4)c4ccc(N(C)C)cc4)c(OC)cc(OC)c32)cc(OC)c1OC (stereo not drawn)	3	-2	3	38	0	.
CC(C)CNC(=O)c1cc([N+](=O)[O-])ccc1N1CCOCC1	7	-1	-1	0	3	.
CC(C)CCN1CC(=O)N2Cc3[nH]c4ccccc4c3C[C@H]2C1=O	0	60*	1	19	2	56*	LYPLA2 gel ABPP=14
COc1ccc(NC(=O)c2cccnc2)cc1	-4	-5	0	2	-3	.
Cc1ccc(C(=O)O)cc1NC(=S)NC(=O)c1ccc(COc2ccccc2)cc1	-4	46*	-8	-4	4	51*	LYPLA2 gel ABPP=23
O=[N+]([O-])c1cccnc1Sc1ccc(Cl)cc1	1	7	1	4	5	.
CCO[C@@H]1OC(C(=O)N2CCCCCCC2)=C[C@H](C2CCCCC2)[C@H]1CCCO	0	-3	-1	8	-1	.
CCCCCCC(=O)N1CCCC(c2nc(-c3cccc(OC)c3)no2)C1 (stereo not drawn)	-3	27*	9	3	12	23
O=C(c1cc(-c2cccs2)on1)N1CCN(c2ccc(F)cc2)CC1	1	28*	-1	-4	6	27*
CCc1nc(SCC(=O)N2CCCCC2)c2c(=O)n(C)c(=O)n(C)c2n1	2	0	-1	3	-3	.
CCCCCCCOc1ccc(OC(=O)c2cccnc2)cc1	-4	41*	3	1	1	48*
Cc1c(C(=O)NCc2ccc3c(c2)cc(C)n3C)cccc1[N+](=O)[O-]	2	0	0	19	-4	.
Cc1cc(=O)n2[nH]c(N)c(N=Nc3ccccc3)c2n1	2	7	-6	13	1	.
